Screening results deposited in PubChem BioAssay by National Center for Advancing Translational Sciences (NCATS).
Compounds with a hit are over-represented: about 2.4% of the library has one in this group of screens.
D2 ag-1 = agonists of human D2 dopamine receptor (beta-arrestin); P14416; DiscoveRx PathHunter D2 beta-arrestin, luminescence, 90 min; 100% = 57 uM dopamine signal; activation, % (no concentration beside the values); 360,000 tested, 0.084% active; in the data active = activation above about 40%; inconclusive = between about 15% and that limit
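DiscoveRx PathHunter D2 beta-arrestin cells (2,100/well) attached overnight, then compound-stimulated 90 min at 37 C in HBSS/10 mM HEPES/0.1% Tween-20 buffer; beta-galactosidase complementation read by luminescence after 1 h at ambient temperature. Dopamine 57 uM final (EC100) as control.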
D2 ag-2 = agonists of human D2 dopamine receptor; P14416; HEK293 T-REx D2 cells, calcium flux agonist mode; activation, % at 2 µM; 340,000 tested, 0.53% active; AID 485358;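 active = activation over 3 SD above normal in the single-dose calcium agonist read, cut at about 30% in these data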; also: 0% is about no effect
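In this primary screen, compounds producing a positive calcium signal within 180 s of addition to tetracycline-induced, force-coupled HEK293 Trex D2 cells are flagged; cells are dye-loaded with a no-wash calcium kit beforehand.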
D2 PAM-1 = human D2 receptor positive allosteric modulation | AID 624464 | DiscoveRx D2 beta-arrestin cells, luminescence, 90 min; 100% = 57 uM dopamine signal | P14416 | potentiation, % (concentration not given with the values) | 360,000 tested, 0.23% active; in the data active = potentiation above about 50%; inconclusive = mostly about 30% to 49%
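D2 cells co-treated with compound plus 50 nM dopamine (EC20) for 90 min at 37 deg C to detect potentiation. Beta-arrestin recruitment was read as enzyme-fragment luminescence after 1 h at ambient temperature. Full response was set by 57 uM dopamine.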
D2 antag = D2 dopamine receptor (human) antagonism; P14416; HEK293 TREx D2 cells, calcium flux, dopamine EC80; inhibition, % at 10 µM; 340,000 tested, 2% active; in the data active = inhibition above about 30%; inactive = below that, where a call was filed; also: 0% is about no effect
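Tetracycline-induced HEK293 T-REx cells expressing D2 force-coupled to calcium signalling were dye-loaded, exposed to compound for 180 s, then challenged with an EC80 of dopamine; calcium flux was followed kinetically for a further 180 s.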
D2 PAM-2 = positive allosteric modulators of human D2 dopamine receptor. HEK293 T-REx D2, calcium flux, EC20 dopamine potentiation. 340,000 tested, 0.34% active. potentiation, % at 10 µM. AID 485347;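 active = potentiation over 3 SD above the plate norm, cut at about 30% in these data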; also: 0% is about no effect
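Primary screen. Calcium kinetics in induced HEK293 T-REx D2 cells: compound pre-addition 180 s, EC20 dopamine, 180 s more.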
D3 ag = confirmation of human D3 dopamine receptor agonists, beta-arrestin; DiscoveRx D3 beta-arrestin cells, luminescence, 90 min; shares compounds with D2 ag-2; Potency, µM (series often up to 76.9 µM), inactives show at the top dose activation, usual class: activators; 2,300 tested, 4% active; AID 720506;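 also: potency is read from the fitted curve at half-maximal effect; 100% = dopamine control response; nearly all actives have a fitted effect of over 70% in size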
Target sequence (P35462 whole entry, looked up): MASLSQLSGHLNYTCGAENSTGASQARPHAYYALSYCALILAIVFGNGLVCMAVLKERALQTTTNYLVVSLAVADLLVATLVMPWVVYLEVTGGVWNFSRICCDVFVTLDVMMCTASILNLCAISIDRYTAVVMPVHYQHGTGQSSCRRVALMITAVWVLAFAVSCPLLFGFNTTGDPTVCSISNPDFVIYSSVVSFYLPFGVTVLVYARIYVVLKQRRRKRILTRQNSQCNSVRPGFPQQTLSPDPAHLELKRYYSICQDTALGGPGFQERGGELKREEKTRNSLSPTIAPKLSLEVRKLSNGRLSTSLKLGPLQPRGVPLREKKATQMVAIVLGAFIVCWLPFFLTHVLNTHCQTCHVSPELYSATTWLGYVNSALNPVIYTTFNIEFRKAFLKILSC
D2 ag-3 = counter-screen for D3 agonists: human D2 dopamine receptor agonism. shares compounds with D2 ag-2. DiscoveRx PathHunter D2 beta-arrestin, luminescence, 90 min; response scale: percent relative to full dopamine signal. Potency, µM (highest dose often 76.9 µM), inactives show top-dose activation, most hits filed as activators. 2,300 tested, 5.9% active. AID 720507; also: potency is read from the fitted curve at half-maximal effect; % of control where 0% means no effect; nearly all actives have a fitted effect of over 70% in size
Active calls of the source: *; ? = inconclusive; / = no result given. Unless noted, calls follow the shape of the dose curve; as a rule, active = well fitted activation curve with a large enough effect; inconclusive = small, poorly fitted or top-dose-only effect; inactive = flat fitted curve, though single readings scatter.

SMILES | D2 ag-1 | D2 ag-2 | D2 PAM-1 | D2 antag | D2 PAM-2 | D3 ag | D2 ag-3
CCOC(=O)c1[nH]c2ccccc2c1NC(=O)c1ccc(OC(C)C)cc1 | / | -1.5 | / | / | 2.2 | / | /
Cc1cc(SCC(=O)Nc2ccc(C(F)(F)F)cc2)nc(=O)[nH]1 | / | 0.6 | / | / | / | / | /
CSCCCN1CC[C@@H](N2CCN(c3ccccc3F)CC2)[C@H](O)C1 | ? | 75.5* | 7.7 | 79.4* | -21.5 | 19.3% | ?
Cc1ccc(C)c(CNC(=O)c2sc3ncnc(N(C)C4CCCCC4)c3c2C)c1 | / | 0.0 | / | / | 6.3 | / | /
OCCN(CCO)Cc1csc2ccccc12 | -4.5 | 35.0* | -16.1 | -3.1 | -4.1 | -7.7% | -3.2%
Cc1nc2ccccc2c(=O)n1/N=C/c1ccccc1O | -7.3 | 0.1 | -4.2 | -15.1 | -1.9 | / | /
COc1cccc(N2CC(=O)N(NC(=O)CSc3nc(C)cc(C)c3C#N)CC2=O)c1 | -4.2 | 43.3* | -2.2 | 18.9 | -12.5 | -11.6% | -3.3%
CCN(CC)C(=O)c1c(-c2ccccc2)c(-c2ccccc2)nn(CC)c1=O | / | / | / | / | 2.2 | / | /
Cc1cc(OCC(O)CN2CCN(c3ccccn3)CC2)cc(C)c1Cl (centres undefined) | ? | 46.1* | 5.1 | 43.2* | -16.7 | 6.31µM* | ?
Cc1sc(NC(=O)c2ccco2)c(CN2CCN(c3ccccn3)CC2)c1C | 8.2 | 67.6* | 18.5 | 123.7* | -29.8 | 11.3% | 29.7%
COc1cccc(CN2CCN(c3ncccn3)CC2)c1OC | ? | 81.3* | 9.8 | 60.3* | -17.9 | 14.0% | ?
Cn1c(=O)c2c(ncn2CC(=O)N2CCCc3ccccc32)n(C)c1=O | -3.6 | -0.3 | 23.0 | 4.5 | -1.7 | / | /
OC(COc1cccc2ccccc12)CN1CCN(c2ccccc2)CC1 (centres undefined) | 5.7 | 55.8* | -0.2 | 65.0* | -22.6 | ? | 23.3%
O=C(Nc1ccc2ccccc2c1)N1CCCN(CCOc2ccccc2)CC1 | 2.6 | 38.0* | -6.1 | -0.6 | -21.9 | 10.2% | 1.2%
c1ccc(COc2ccc(CN3CCN(c4ccccn4)CC3)cc2)cc1 | 46.5* | 77.1* | 17.6 | 75.5* | -23.2 | ? | 11.2µM*
COc1ccc(-c2cn(Cc3ccc4c(c3)C(=O)c3ccccc3C4=O)nn2)cc1 | 2.5 | 1.3 | -0.6 | 12.8 | -1.4 | 39.8µM* | 35.5µM*
CCOC(=O)C1(CCc2ccccc2)CCN(Cc2nccn2CC)CC1 | -1.0 | -0.3 | -22.6 | -6.0 | 3.6 | / | /
Cc1ccc(CCNC(=O)C2CCN(S(=O)(=O)c3c(C)nn(C)c3C)CC2)cc1 | -1.4 | -0.2 | -4.4 | -29.5 | -8.4 | / | /
Cc1ccc(N=C(NO)c2nonc2N)c(C)c1 | -0.2 | 0.6 | -1.6 | 8.5 | -3.8 | / | /
CC(=O)c1ccc(S(=O)(=O)N2CCCC(N(C)CCc3ccccn3)C2)cc1 (centres undefined) | -4.4 | 55.4* | -15.7 | -13.2 | -19.2 | -10.6% | -1.1%
Cc1ccc(S(=O)(=O)CC(=O)c2ccc([N+](=O)[O-])cc2)cc1 | 1.4 | 0.8 | 0.3 | 10.5 | -2.8 | / | /
COc1ccc(S(=O)(=O)N(Cc2cccnc2)Cc2cc3ccccc3[nH]c2=O)cc1 | 2.7 | 0.6 | 3.6 | 7.8 | 5.0 | / | /
O=C(c1ccc2c3c(cccc13)CC2)C1CCCN(C(=O)c2cc[n+]([O-])cc2)C1 (centres undefined) | -3.4 | 0.2 | -1.8 | 11.3 | -0.3 | / | /
Cc1ccc(S(=O)(=O)N(Cc2ccc(F)cc2)Cc2ccco2)cc1 | 2.9 | -0.2 | -3.0 | -17.7 | -16.7 | / | /
O=c1[nH]cc(NCCc2ccccc2)c(=O)[nH]1 | -0.2 | 38.0* | -2.6 | -19.3 | -13.9 | 11.4% | 13.5%
SMILES | D2 ag-1 | D2 ag-2 | D2 PAM-1 | D2 antag | D2 PAM-2 | D3 ag | D2 ag-3
O=C(Nc1ccc(Cl)cc1)c1nc[nH]c1C(=O)N1CCc2ccccc2C1 | -0.1 | 2.3 | -13.9 | 50.9* | -21.2 | -2.9% | -4.0%
COc1cc(CN2CCC(C(=O)N3CCN(c4ccccc4F)CC3)CC2)cc(OC)c1O | 2.2 | 1.1 | -13.3 | 33.7* | 0.4 | 11.8% | 10.7%
O=C(CCCN1C(=O)c2cccnc2C1=O)Nc1ccccc1F | 1.8 | 3.1 | 1.1 | -3.5 | 9.7 | / | /
Fc1cc(F)cc(Nc2nc(Cl)nc(NC3CCCC3)n2)c1 | / | -0.5 | / | -3.7 | -5.4 | -5.6% | 0.4%
Cc1nc2cc(-c3ccccc3)nn2c(C)c1CCC(=O)N1CCN(c2ccc(F)cc2)CC1 | / | 0.7 | / | / | 3.9 | / | /
O=C1C(=O)N(CCCn2ccnc2)C(c2cccnc2)/C1=C(/O)c1ccc(F)cc1 (centres undefined) | -1.0 | 40.1* | -5.0 | 24.3 | -21.5 | -9.5% | -3.2%
CCOC(=O)c1c(S(=O)(=O)N2CCC(C(=O)Nc3cccc(C#N)c3)CC2)c(C)n(C)c1C | / | 0.6 | / | / | 22.1 | / | /
O=C(O)C1CC=CCC1C(=O)Nc1ccc(N2CCN(Cc3ccccc3)CC2)cc1 (centres undefined) | 0.6 | 63.7* | -13.7 | -13.1 | -20.5 | 1.1% | 1.1%
COc1ccc(CN2CCN(Cc3ccccc3F)CC2)c(OC)c1 | -3.7 | -2.0 | -15.7 | 4.7 | -4.1 | / | /
CCOc1ncccc1C(=O)N1CCN(Cc2ccc3c(c2)OCO3)CC1 | 59.8* | 79.9* | -12.3 | 74.8* | -21.8 | ? | 2.82µM*
COc1ccc(OC)c(NC(=O)c2oc3c(c2C)-c2nn(Cc4ccc(Cl)cc4)cc2CC3)c1 | / | -0.9 | / | / | -2.5 | / | /
C/C(=N\Nc1nc(C)cc(=O)[nH]1)C1CC1 | -3.3 | -1.4 | -1.2 | -4.3 | 13.8 | / | /
CCN(CC)CCN(C(=O)c1ccc2c(c1)CCCC2)c1nc2ccc(F)cc2s1 | 1.8 | -0.5 | -18.0 | 16.6 | -15.9 | / | /
O=c1cc(CSc2nnc(COc3ccccc3)n2-c2ccccc2)c2ccccc2[nH]1 | -0.5 | -0.7 | -12.1 | 3.5 | -1.2 | / | /
CC(C)CNC(=O)C1(C)CCCN1C(=O)C(C)(C)Oc1ccc(Cl)cc1 (centres undefined) | -5.2 | / | -24.5 | / | / | / | /
Cc1ccc(CN2CCN(C3CCN(C(=O)c4ccccc4)CC3)C(=O)C2=O)cc1 | / | / | / | / | 2.0 | / | /
COc1ccc(OC)c(C2CC(=O)Oc3c2c(=O)n(C)c2ccccc32)c1 (centres undefined) | / | / | / | / | 7.1 | / | /
c1ccc(-c2noc(CSc3nc4ccccc4o3)n2)cc1 | 0.6 | -0.7 | -7.4 | -3.3 | -4.8 | / | /
O=C(NCC(c1ccco1)N1CCN(c2ccccc2F)CC1)C1CCCCC1 (centres undefined) | ? | 76.8* | -6.4 | 59.2* | -31.1 | ? | ?
